# Assay results: ChEMBL document CHEMBL3988442, “University of Dundee, Small-Polar-MMV Screening Library” (2021)
# Where “and” joins values, the source holds several entries; their conditions need not be identical. Identical values can stand only once. The whole screen tested about 67,000 compounds, of which about 40 (0.06%) showed an effect of 50% or more. What follows is part of a selection rich in strong results, with near analogues and random picks from the rest.
# Target: T1, Coenzyme A biosynthesis bifunctional protein CoaBC (Mycobacterium tuberculosis (strain ATCC 25618 / H37Rv)) (UniProt P9WNZ1)
# T1 sequence (whole entry): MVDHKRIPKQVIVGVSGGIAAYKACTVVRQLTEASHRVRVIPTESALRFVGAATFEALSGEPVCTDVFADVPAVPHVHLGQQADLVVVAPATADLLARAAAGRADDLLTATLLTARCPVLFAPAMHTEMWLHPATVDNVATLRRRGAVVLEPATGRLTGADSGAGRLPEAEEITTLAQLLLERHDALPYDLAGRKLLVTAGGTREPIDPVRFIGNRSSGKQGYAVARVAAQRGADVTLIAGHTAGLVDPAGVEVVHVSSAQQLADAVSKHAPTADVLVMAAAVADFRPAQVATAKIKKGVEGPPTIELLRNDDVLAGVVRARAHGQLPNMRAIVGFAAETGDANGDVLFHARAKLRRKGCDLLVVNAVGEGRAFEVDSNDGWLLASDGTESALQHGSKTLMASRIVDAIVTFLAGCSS
# Assay: Biomol Green assay for MtCoaBC inhibitor, OD650 read
# Format: functional
# Parameters: scale not given: in the data most compounds retested in dose-response had high values
# Details: 30 µM
row,SMILES,Percent Effect
1,Cn1cc(CN2CC[C@H]3O[C@H](C(=O)NC4CC4)CC[C@H]32)c2ccccc21,-3.06%
2,COCCC(Cc1cccc(Br)c1)C(N)=O (stereo not given),4.72%
3,COCCC(Cc1cccc(Br)c1)C(=O)N(C)C (stereo not given),-3.54%
4,CC(C)CC(NC(=O)c1ccco1)c1nc2cccnc2n1C (stereo not given),-9.45%
5,c1cnc(N2CCO[C@H]3[C@H](OCC4CCOCC4)CC[C@@H]32)nc1,1.73%
6,CN(C)CCO[C@@H]1CC[C@H]2[C@H]1OCCN2C(=O)c1ccccc1F,3.95%
7,Cc1ccsc1CN1C[C@@H]2COC[C@]2(CNC(=O)c2ccco2)C1,2.1%
8,O=C(c1ccsc1)N1CCO[C@@H]2CN(Cc3cccs3)C[C@@H]2C1,-4.58%
9,Cc1cccc(CN2CC[C@H]3[C@H]2CCN3Cc2cnn(C)c2)n1,-4.59%
10,CN(Cc1cccnc1)C1COC2(CCN(Cc3nccs3)CC2)C1 (stereo not given),1.85%
11,Cc1nc(-c2ccc(CC(=O)N3CCN(C(=O)C4CC4)CC3)cc2)cs1,-8.67%
12,COCCN1C(=O)CC[C@@H]2[C@H]1CCN2C(=O)N(C)C,12.9%
13,O=C(N1CCCO1)[C@@]12CCO[C@@H]1CCN(Cc1ccsc1)C2,-8.02%
14,O=C(COC[C@@H]1CC[C@H]2[C@H](CCN2Cc2ccco2)O1)N1CCCC1,9.53%
15,Cc1cc(NC(=O)C2CCN(c3nnc(C)c(C)c3C#N)CC2)no1,2.42%
16,Fc1cccc(O[C@@H]2C[C@H]3CN(Cc4ccccn4)CCN3C2)c1,0.483%
17,Cn1cccc1C(=O)N1CC[C@H]2C[C@@H](c3ccncn3)O[C@@H]2C1,1.03%
18,CCN1C[C@H]2CCN(C(=O)NC)CC[C@H]2S1(=O)=O,8.02%
19,Cc1cccc(CN2CC[C@@H]3[C@@H]2CCN3C(=O)c2cnoc2C)n1,8.49%
20,Cc1ccc(N2CC[C@@]3(O)CCN(S(C)(=O)=O)C[C@H]3C2)nn1,-0.123%
21,COCC(=O)NC(CC(C)C)c1nc2cccnc2n1C (stereo not given),-0.123%
22,Cc1ccc(NS(=O)(=O)c2cnn(Cc3ccccc3)c2)c(C(=O)O)c1,0.726%
23,O=C(C1CCOCC1)N1CCN2C(=O)N(Cc3ccc(F)cc3)C[C@H]2C1,12%
24,CCOCC1CN(C(=O)C2=CCCC2)Cc2cnn(CC)c21 (stereo not given),12.8%

row,SMILES,Percent Effect
1,CNC(=O)N1CC[C@@H]2CN(Cc3cccc(Cl)c3)S(=O)(=O)[C@@H]2CC1,6.19%
2,O=C(O)c1cc(-n2cc3c(n2)CCC3)cc(S(=O)(=O)N2CCOCC2)c1,-5.92%
3,Nc1cc(O)nc(CCNC(=O)CC[C@@H]2CCCN3CCCC[C@H]23)n1,-3.91%
4,CC(C)N1[C@H](Cn2cncn2)C[C@@H]2CN(Cc3nccn3C)CC[C@@H]21,4.19%
5,COc1ccc(C2CC(=O)c3c(O)cc(O)cc3O2)cc1O (stereo not given),17.8%
6,CN(C)C(C(=O)N1CCC(CCO)CC1)c1ccccc1F (stereo not given),10.1%
7,CN(C)CCN1CCO[C@H]2CN(C(=O)c3ccsc3)C[C@H]21,0.976%
8,CN1CCC(C)(CNC(=O)c2ccc(SCc3cccnc3)cc2)CC1,-1.65%
9,CC1CCN(C(=O)[C@@H]2CC[C@@H]3[C@@H](CCN3c3ncc(F)cn3)O2)CC1,-4.84%
10,O=C(c1ccncc1)N1C[C@@H](OCc2cccnc2)[C@H]2OCCC[C@H]21,4.2%
11,CCc1ncncc1C(=O)NCCNS(=O)(=O)c1ccc(C)cc1,3.17% and 20.9%
12,CCC1=N[C@@]2(CC[C@@H]3CN(S(=O)(=O)CC)C[C@@H]32)C(=O)N1CC(C)C,2.92%
13,Cc1ccc(N2C[C@H]3CCC[C@@H](CN4CCOCC4)[C@H]3C2)nn1,4.17%
14,O=C(NC1CCN(C2CC2)C1)c1cn(-c2ccc(F)cc2)nn1 (stereo not given),-3.95%
15,Cc1ccc(CN2CCC3(CC2)CC3CN(C)Cc2cccnc2)o1 (stereo not given),-31.5%
16,COCCN1CCC2(CC1)CN(CCn1cccn1)C(=O)CO2,-1.25%
17,COc1cnc(N2CCN(C)CC2)nc1-c1ccnn1C,5.52%
18,O=C(NCC1CCOCC1)[C@@H]1C[C@@H]2[C@@H](CCN2Cc2ccoc2)O1,2.96%
19,COc1cccc(CC(=O)N2CC[C@H]3[C@@H]2CCC(=O)N3C)c1,-4.44%
20,Cc1cc(CN2C[C@@H]3CCCO[C@@H]3[C@H](N(C)C(C)C)C2)no1,9.94%
21,Cc1cccc(CN2C(=O)C[C@H]3[C@@H]2CCN3Cc2ccc(F)cc2)n1,9.41%
22,CS(=O)(=O)N1CC[C@H]2[C@H](C[C@@H](Cn3cncn3)N2CC2CC2)C1,5%
23,O=C1CC(c2ccccc2)c2sc(C(=O)O)c(-c3ccccc3)c2N1 (stereo not given),-0.766%
24,Cc1ccc(NS(=O)(=O)c2cnn(-c3ccccc3)c2)c(C(=O)O)c1,64.4% and 43.6%

row,SMILES,Percent Effect
1,Cc1noc([C@H]2C[C@@H]3CCN(CC4CCOCC4)C[C@H]3O2)n1,14.2%
2,CC(=O)N1[C@H](Cn2cncn2)C[C@@H]2CN(c3ccc(C)nn3)CC[C@@H]21,6.82%
3,CN1CCN(C[C@H]2OC[C@@H]3CCN(Cc4ccsc4)C[C@@H]32)CC1,-5.68%
4,CO[C@@H]1CN(Cc2scnc2C)[C@@H]2CCCO[C@@H]21,-51.5%
5,CC(C)C(NC(=O)NCC1CC1)c1nnc2n1CCC2 (stereo not given),-0.508%
6,COCCNC(=O)[C@H]1CN(Cc2sccc2C)C[C@H]2OCC[C@@H]12,2.59%
7,CN1[C@H](Cn2cccn2)C[C@@H]2CN(Cc3cccs3)CC[C@@H]21,5.67%
8,COCCN1CC[C@@H]2CN(Cc3cccnc3OC)C[C@@H]2C1,-0.364%
9,O=C(c1ccc[nH]1)N1C[C@H]2CN(Cc3cccc(F)c3)C(=O)[C@H]2C1,8.74%
10,COc1cc(CNC2CCc3nc(C)nn3C2)cc2c1OCCO2 (stereo not given),-5.17%
11,COc1cc(N2CCC[C@]3(C(=O)O)CN(C(C)C)C[C@@H]3C2)ncn1,-10.7%
12,CC(=O)N1C[C@H]2CNC[C@@]2(C(=O)NCCCOc2cccnc2)C1,3.58%
13,Cn1nc(-c2cccs2)cc1[C@H]1CN2CC[C@H]1C[C@@H]2CN,-39.9%
14,COCCC(=O)NC[C@H]1CC[C@H](C(c2ccccn2)N(C)C)CC1 (stereo not given in full),-1.84%
15,Cc1ccccc1CC(=O)N1C[C@@H]2COC[C@]2(CN(C)C)C1,-10.9%
16,Cn1cc(N2C[C@@H]3CN(Cc4ccoc4)C[C@@H]3C2=O)cn1,-6.36%
17,CCOCC1CN(C(=O)N2CCCC2)Cc2cnn(C)c21 (stereo not given),-2.1%
18,Cc1csc(CN2CC[C@H]3C[C@H](c4nc(C)no4)O[C@@H]3C2)n1,-2.84%
19,Cn1cc(CN2C[C@H]3CCC[C@@H](CNc4ncccn4)[C@H]3C2)cn1,-2.24%
20,O=C(NC1CC1)[C@@H]1CCO[C@@H]2CCN(Cc3ccsc3)C[C@H]21,8.23%
21,Cc1nonc1C(=O)N1CC[C@@]2(O)CCN(C3CCCCC3)C[C@H]2C1,10.8%
22,CCCS(=O)(=O)N1C[C@@H]2CN(Cc3cnn(C)c3)CCO[C@@H]2C1,4%
